For five compounds, composite z-score and z-score results are on record in PubChem BioAssay.

The source made the active and inactive calls.

Test [1] is described as follows: small molecules captured by biotinylated probe aFSTL3 – biochemical, small-molecule microarray, fluorescence 635/667, stem cell growth factor project, primary screen (AID 1064).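 Also: measures binding of the biotinylated anti-FSTL3 antibody to printed compounds.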 The following applies: higher = more signal.
Test [2] is described as follows: binders from COS7 lysate, DM2A8 probe, primary screen, torsin A project, cell lysate, small-molecule microarray, fluorescence 635/667 (AID 1065). Particulars: higher = more signal, COS7 lysate expressing mutant human TOR1A.
The nature of test [3]: small molecules captured by biotinylated probe aFGF2 – biochemical, small-molecule microarray, fluorescence 635/667, stem cell growth factor project, primary screen (AID 1067).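 Also: measures binding of biotinylated aFGF2 protein to printed compounds on slides; z-score merges feature fluorescence and signal-to-noise across triplicate slides.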 The following applies: higher = more signal.
Test [4] is described as follows: small molecules captured by biotinylated probe aFGF10 – biochemical, small-molecule microarray, fluorescence 635/667, stem cell growth factor project, primary screen (AID 1071).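 Also: score merges 667 nm spot intensity and signal to noise from triplicate slides.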 Particulars: higher = more signal.
Test [5] addresses Neurogenic locus notch homolog protein 2 (Homo sapiens) (UniProt Q04721). The test can be described thus: small molecules binding Notch2 protein – biochemical, small-molecule microarray, 635 nm fluorescence, stem cell growth factors, primary screen (AID 1073). The following applies: higher = more signal.
Test [6] has as its target Pro-neuregulin-1, membrane-bound isoform (Homo sapiens) (UniProt Q02297). The test can be described thus: small molecules binding neuregulin-1 protein – biochemical, small-molecule microarray, fluorescence 635/667, psychiatric disease protein project, primary screen (AID 1075).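 Also: score combines 667 nm spot fluorescence with signal to noise.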 Particulars: NRG1 binding, 635 nm fluorescence, higher = more signal.
Test [7] deals with Neuregulin-1 EGF-like domain. The test can be described thus: small molecules binding NRG1 EGF domain – biochemical, small-molecule microarray, 635 nm fluorescence, primary screen (AID 1081).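 Also: binding of the protein to compounds printed on small-molecule microarray slides.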 Particulars: higher = more signal.
Test [8] is described as follows: FRG1 expression reporter modulators in myotubes – cell-based, C2C12 myotubes, firefly/Renilla luciferase, luminescence, FRG1 inhibition for FSHD, primary screen (AID 1084). The following applies: FRG1 promoter luciferase, higher = more signal, called active from +8 up or from −8 down.
Test [9] can be described thus: small molecules captured by biotinylated probe aFST – biochemical, small-molecule microarray, fluorescence 635/667, stem cell growth factor project, primary screen (AID 1086).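 Also: score merges 667 nm fluorescence with signal-to-noise of each printed compound spot.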 The following applies: higher = more signal.
Test [10] can be described thus: binders of probe aHhip on microarray, primary screen, stem cell growth factor project, biochemical, small-molecule microarray, fluorescence 635/667 (AID 1087).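 Also: score merges spot fluorescence at 667nm with spot signal to noise ratio.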 Particulars: higher = more signal.
For test [11], the system named is PRMT1 (protein arginine N-methyltransferase 1). The test can be described thus: small molecules binding arginine methyltransferase PRMT1 – biochemical, small-molecule microarray, 635 nm fluorescence, primary screen (AID 1088).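 Also: binding of Prmt1 protein to compounds spotted on small-molecule microarray slides.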 The following applies: higher = more signal.
Test [12] in a line: growth effects on S. cerevisiae YJM789 – YJM789 clinical isolate, OD600, 24 h, basal, primary screen (AID 1089).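 Also: growth of clinical yeast isolate S. cerevisiae YJM 789 seeded 1000 cells per well; test concentration not given here.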 The following applies: higher = more signal, called active from +8 up or from −8 down.
The nature of test [13]: S. pombe growth modifiers, basal conditions – strain 972, OD600, 24 h, no modulator, primary screen (AID 1090).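 Also: basal condition with compound alone and no growth modifier present; test concentration not given here.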 Particulars: S. pombe 972 growth, higher = more signal, called active from +8 up or from −8 down.
A short description of test [14]: budding yeast growth modifiers under rapamycin – strain BY4716, OD600, 96 h, primary screen (AID 1091). Also: test concentration not given here. Particulars: S. cerevisiae BY4716 + rapamycin, higher = more signal, called active from +8 up or from −8 down.
Test [15] deals with Torsin-1A-interacting protein 2 (Homo sapiens) (UniProt Q8NFQ8). The test can be described thus: small molecules binding lysate-expressed LULL1 – cell lysate, human LULL1 lysate, 635/667 nm fluorescence, primary screen (AID 1092).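 Also: score merges per-feature 667 nm fluorescence with signal-to-noise.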 The following applies: small-molecule microarray, hLULL1 lysate binding, 635 nm fluorescence; higher = more signal.
Test [16] in a line: optical density change of DRC41 E. coli – strain DRC41, OD650, 24 h, E. coli filamentation project, primary screen (AID 1093).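 Also: MC1000 strain lacking acrAB efflux and sulA so SOS filamentation is blocked; test concentration not given here.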 Particulars: E. coli DRC41 growth, higher = more signal, called active from +8 up or from −8 down.
Test [17] can be described thus: probe aLefty2 binding to arrayed compounds – biochemical, biotinylated probe, 635/667 nm fluorescence, primary screen (AID 1094).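 Also: score merges spot fluorescence near 667 nm with spot signal-to-noise ratio.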 The following applies: small-molecule microarray, higher = more signal.
The test system of test [18] is Noggin (protein binding on small-molecule microarray). The test is described as follows: small molecules binding Noggin protein – biochemical, 635/667 nm fluorescence, primary screen (AID 1095).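 Also: score merges 667 nm feature fluorescence with signal to noise over triplicate slides.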 The following applies: 635 nm fluorescence, higher = more signal.
Test [19] has as its target Neurogenic locus notch homolog protein 3 (Homo sapiens) (UniProt Q9UM47). The test can be described thus: small molecules binding NOTCH3 protein – biochemical, 635/667 nm fluorescence, primary screen (AID 1096). The following applies: small-molecule microarray, 635 nm fluorescence, higher = more signal.
The nature of test [20]: probe aEGFR binding to arrayed compounds – biochemical, biotinylated probe, 635/667 nm fluorescence, primary screen (AID 1097).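 Also: probe is a biotinylated anti-EGFR antibody binding compounds printed on slides; score combines fluorescence near 667 nm and signal to noise of each spot.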 The following applies: small-molecule microarray, higher = more signal.

Chain of Pro-neuregulin-1, membrane-bound isoform (Homo sapiens) (Q02297 whole entry, looked up, the tested form may be a part, canonical isoform): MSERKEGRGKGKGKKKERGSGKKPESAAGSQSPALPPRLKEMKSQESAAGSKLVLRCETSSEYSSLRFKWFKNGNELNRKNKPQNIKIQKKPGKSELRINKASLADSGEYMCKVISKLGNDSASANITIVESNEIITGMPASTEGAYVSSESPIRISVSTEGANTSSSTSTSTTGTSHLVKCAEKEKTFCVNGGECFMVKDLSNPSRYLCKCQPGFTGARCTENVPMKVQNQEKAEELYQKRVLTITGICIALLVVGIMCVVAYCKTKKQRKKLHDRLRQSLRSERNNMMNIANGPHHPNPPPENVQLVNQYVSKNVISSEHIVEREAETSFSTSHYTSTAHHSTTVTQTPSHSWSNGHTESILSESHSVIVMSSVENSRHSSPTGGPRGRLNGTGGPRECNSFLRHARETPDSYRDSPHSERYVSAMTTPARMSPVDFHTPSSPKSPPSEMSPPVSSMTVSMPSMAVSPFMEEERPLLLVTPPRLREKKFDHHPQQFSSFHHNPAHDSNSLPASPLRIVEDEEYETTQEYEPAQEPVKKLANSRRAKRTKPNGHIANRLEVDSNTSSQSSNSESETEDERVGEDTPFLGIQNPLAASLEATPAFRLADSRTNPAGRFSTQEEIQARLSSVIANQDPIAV
Chain of Neurogenic locus notch homolog protein 2 (Homo sapiens) (Q04721 whole entry, looked up, canonical isoform): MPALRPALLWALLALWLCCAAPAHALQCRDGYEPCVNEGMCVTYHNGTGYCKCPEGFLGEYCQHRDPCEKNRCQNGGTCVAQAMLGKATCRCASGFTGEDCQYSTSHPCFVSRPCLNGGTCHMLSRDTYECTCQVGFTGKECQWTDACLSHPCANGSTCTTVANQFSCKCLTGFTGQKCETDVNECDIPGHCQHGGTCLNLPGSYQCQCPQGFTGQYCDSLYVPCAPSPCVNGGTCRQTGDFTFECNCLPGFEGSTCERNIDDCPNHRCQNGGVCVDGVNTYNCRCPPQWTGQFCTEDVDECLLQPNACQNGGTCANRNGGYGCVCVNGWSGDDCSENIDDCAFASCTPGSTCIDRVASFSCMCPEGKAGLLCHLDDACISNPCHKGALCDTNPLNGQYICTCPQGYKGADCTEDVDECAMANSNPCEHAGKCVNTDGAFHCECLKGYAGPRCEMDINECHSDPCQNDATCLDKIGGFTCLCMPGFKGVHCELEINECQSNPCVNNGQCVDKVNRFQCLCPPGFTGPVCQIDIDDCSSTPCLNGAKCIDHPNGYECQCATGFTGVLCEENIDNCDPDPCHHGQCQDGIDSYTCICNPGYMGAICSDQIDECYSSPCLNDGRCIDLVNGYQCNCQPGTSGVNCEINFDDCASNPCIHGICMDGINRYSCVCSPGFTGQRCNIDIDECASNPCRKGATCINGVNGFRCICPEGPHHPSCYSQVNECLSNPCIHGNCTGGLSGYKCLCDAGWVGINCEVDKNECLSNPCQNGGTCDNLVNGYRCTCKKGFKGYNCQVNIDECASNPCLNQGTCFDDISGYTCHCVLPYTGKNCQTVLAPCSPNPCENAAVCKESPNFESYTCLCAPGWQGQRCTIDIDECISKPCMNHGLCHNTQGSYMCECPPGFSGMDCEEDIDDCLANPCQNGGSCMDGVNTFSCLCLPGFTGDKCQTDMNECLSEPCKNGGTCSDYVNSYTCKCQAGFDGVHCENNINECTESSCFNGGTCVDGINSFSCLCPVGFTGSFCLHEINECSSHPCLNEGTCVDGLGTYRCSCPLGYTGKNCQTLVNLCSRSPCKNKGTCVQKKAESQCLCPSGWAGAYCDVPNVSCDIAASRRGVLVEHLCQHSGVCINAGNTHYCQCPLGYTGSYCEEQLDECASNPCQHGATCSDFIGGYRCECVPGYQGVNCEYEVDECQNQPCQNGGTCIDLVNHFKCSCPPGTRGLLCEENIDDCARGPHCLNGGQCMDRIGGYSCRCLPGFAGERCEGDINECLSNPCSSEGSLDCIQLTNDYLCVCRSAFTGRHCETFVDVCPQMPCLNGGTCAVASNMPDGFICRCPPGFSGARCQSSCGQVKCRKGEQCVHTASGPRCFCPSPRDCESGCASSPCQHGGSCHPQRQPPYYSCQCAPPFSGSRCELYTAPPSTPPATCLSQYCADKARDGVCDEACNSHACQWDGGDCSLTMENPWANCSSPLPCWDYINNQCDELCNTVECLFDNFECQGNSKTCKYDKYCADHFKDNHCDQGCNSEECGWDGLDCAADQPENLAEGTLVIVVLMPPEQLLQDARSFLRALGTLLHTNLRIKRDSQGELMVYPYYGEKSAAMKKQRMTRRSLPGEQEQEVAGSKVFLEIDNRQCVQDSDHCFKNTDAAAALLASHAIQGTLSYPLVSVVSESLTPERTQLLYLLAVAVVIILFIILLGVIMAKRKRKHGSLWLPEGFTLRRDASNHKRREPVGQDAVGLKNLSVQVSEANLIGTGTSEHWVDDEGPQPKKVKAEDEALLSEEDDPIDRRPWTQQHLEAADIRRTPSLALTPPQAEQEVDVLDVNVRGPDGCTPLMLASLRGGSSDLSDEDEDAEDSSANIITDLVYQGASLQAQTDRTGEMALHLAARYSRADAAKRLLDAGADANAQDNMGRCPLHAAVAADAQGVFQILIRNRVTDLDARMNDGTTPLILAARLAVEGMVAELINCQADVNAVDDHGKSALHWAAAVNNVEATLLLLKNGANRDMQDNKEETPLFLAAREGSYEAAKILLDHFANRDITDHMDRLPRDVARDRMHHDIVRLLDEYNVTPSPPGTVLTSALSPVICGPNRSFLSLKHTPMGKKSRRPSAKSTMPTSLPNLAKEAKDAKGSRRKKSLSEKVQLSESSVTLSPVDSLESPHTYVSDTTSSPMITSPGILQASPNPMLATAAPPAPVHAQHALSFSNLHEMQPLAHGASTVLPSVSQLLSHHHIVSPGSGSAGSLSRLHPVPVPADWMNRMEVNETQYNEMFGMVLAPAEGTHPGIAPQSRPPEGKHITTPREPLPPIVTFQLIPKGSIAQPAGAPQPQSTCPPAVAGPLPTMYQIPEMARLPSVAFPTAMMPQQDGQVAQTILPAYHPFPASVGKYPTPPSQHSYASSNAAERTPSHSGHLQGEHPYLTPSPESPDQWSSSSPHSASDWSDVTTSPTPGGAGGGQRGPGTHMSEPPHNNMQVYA
Chain of Torsin-1A-interacting protein 2 (Homo sapiens) (Q8NFQ8 whole entry, looked up): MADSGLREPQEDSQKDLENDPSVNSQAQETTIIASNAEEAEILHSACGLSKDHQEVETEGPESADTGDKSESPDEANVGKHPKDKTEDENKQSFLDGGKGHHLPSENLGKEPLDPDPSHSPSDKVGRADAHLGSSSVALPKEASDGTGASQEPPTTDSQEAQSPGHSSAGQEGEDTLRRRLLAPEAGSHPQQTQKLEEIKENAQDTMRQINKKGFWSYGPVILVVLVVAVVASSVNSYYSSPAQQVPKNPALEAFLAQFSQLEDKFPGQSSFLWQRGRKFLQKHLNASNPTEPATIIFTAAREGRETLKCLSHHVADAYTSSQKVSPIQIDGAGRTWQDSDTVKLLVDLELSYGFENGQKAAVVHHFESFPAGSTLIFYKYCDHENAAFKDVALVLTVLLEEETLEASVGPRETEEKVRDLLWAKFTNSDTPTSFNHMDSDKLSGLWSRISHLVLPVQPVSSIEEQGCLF

In the case of `CC(C)C[C@@H]1NC(=O)[C@H]2C[C@@H](C(=O)NCCCCCCNC(=O)CS)[C@@H](c3ccc(O)cc3)N2C1=O`, the composite z-score in test [1] was -0.254; in test [2], 1.62; in [3] it was -0.0297; in test [4], 0.437; in [5], 0.766; in test [6], 1.22. Also, the composite z-score was 1.34 in test [7]; 0.665 in test [9]; -0.0296 in test [10]; 1.54 in test [11]; 2.91 in [15]; -0.101 in [17]. Also, the composite z-score in [18] is 1.14; in test [19], 0.589; in test [20], -0.0594. The z-score in test [8] is 1.61 (inactive); in test [12], 0.107 (inactive); in test [13] it was 0.673 (inactive); in test [14], 0.185 (inactive); in test [16], 0.205 (inactive).

For the compound `C=CCC(OC(C)=O)[C@@H]1[C@@H](N(Cc2ccc(-c3cccc(C(F)(F)F)c3)o2)C(=O)c2cccc3ccccc23)c2cc(OCCCO)ccc2N1C(=O)c1ccc2ccccc2c1` (stereo not given in full), the composite z-score was 0.125 in test [1]; -0.132 in [2]; -0.0909 in test [3]; 0.224 in test [4]; -0.365 in test [5]; 0.62 in test [6]. For the same compound, the composite z-score in [7] is -0.332; in test [9], -0.0637; in test [10] it was -0.15; in test [11], -0.429; in test [15], -0.255; in test [17] it was -0.0728. Also, the composite z-score in [18] is 0.307; in test [19] it was -0.1; in [20] it was -0.122. Moreover, the z-score is 0.141 (inactive) in test [8]; 0.611 (inactive) in [12]; 0.609 (inactive) in test [13]; -0.549 (inactive) in test [14]; 0.0268 (inactive) in [16].

On to `COc1ccc(NN2C(C(O)c3ccc(OC)cc3)C=CC3C(=O)N(C4CCCCC4)C(=O)C32)cc1` (stereo not given), for which the composite z-score in [1] was -0.147; in test [2] it was 0.191; in test [3], -0.0131; in test [4], 0.467; in test [5], 1.18; in [6] it was 1.29. For the same compound, the composite z-score in test [7] is 0.978; in [9] it was 0.775; in test [10] it was -0.16; in test [11] it was 1.43; in test [15] it was 2.12; in test [17] it was 0.103. In addition, the composite z-score in test [18] was found to be 0.157; in [19], 1.08; in [20], 0.21. For the same compound, the z-score in [8] is 1.55 (inactive); in test [12], -0.0924 (inactive); in [13], 1.01 (inactive); in test [14], 0.365 (inactive); in test [16], 0.0447 (inactive).

As for `C=CCC(OC(C)=O)[C@@H]1[C@@H](N(Cc2ccc(-c3cccc(C(F)(F)F)c3)o2)C(=O)Cc2ccc(OC)cc2)c2cc(OCCCO)ccc2N1C(=O)c1ccc2ccccc2n1` (stereo not given in full), the composite z-score in [1] is 0.0523; in test [2], -0.0913; in test [3], -0.0922; in test [4] it was 0.745; in test [5], -0.485; in test [6], -0.249. Moreover, the composite z-score is -0.433 in test [7]; 0.364 in [9]; -0.16 in test [10]; -0.538 in [11]; 0.806 in [15]; -0.0998 in test [17]. The composite z-score is -0.306 in test [18], -0.412 in test [19] and -0.0828 in test [20]. Also, the z-score in test [8] was 0.312 (inactive); in test [12], 0.195 (inactive); in [13] it was 0.153 (inactive); in test [14], -0.44 (inactive); in test [16], -0.555 (inactive).

Consider `CC(C)CNC(=O)[C@@H]1c2ccccc2C(=O)N(Cc2ccccc2Cl)[C@H]1c1ccc(CO)cc1`, for which the composite z-score in [1] is 0.29; in test [2], 0.0116; in test [3], -0.129; in test [4] it was -0.833; in [5] it was -0.595; in test [6], -1.27. Besides, the composite z-score in test [7] was 0.252; in [9] it was -0.295; in test [10], -0.236; in test [11] it was -0.469; in test [15], 3.09; in test [17], 0.0529. Besides, the composite z-score in [18] is -1.04; in test [19] it was -1.08; in test [20], -0.239. The z-score in test [8] is -1.38 (inactive); in test [12] it was -0.691 (inactive); in test [13] it was -0.354 (inactive); in [14], -0.332 (inactive); in [16], 0.534 (inactive).
